Assay outcomes (PubChem)
Most compounds without a hit are left out; they make up all but 19% or so of the library.
KB-V1 MDR tox – kills drug-selected multidrug resistant KB-V1 cells | AID 1347076 | actives 3.4% (n = 400,000) | KB-V1 MDR cells viability, CellTiter-Glo, 72 h | Potency, µM (top dose mostly 46.1 µM), usual class: cytotoxic; also: nearly all actives have a fitted effect of over 60% in size
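In this primary screen, KB-V1 cells overexpressing P-gp are incubated with library compounds (lowest to highest concentration) for 72 h at 37 degrees C before a luminescent ATP viability read.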
TDP1 cell CPT – growth inhibition of DT40 Tdp1-/-;hTDP1 cells with camptothecin (screen for TDP1 inhibitors); AID 686979; Potency, µM (series often up to 46.2 µM), for inactives: at the top dose activity change, negative = growth inhibition, usual class: inhibitors; actives 12% (n = 420,000); chicken DT40 Tdp1-/-;hTDP1 cells + 20 nM CPT, ATP luminescence, 48 h; also: nearly all actives have a fitted effect of over 55% in size
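Cell growth measured by CellTiter-Glo luminescence after a minimum 48 h, 37 C compound exposure with 20 nM CPT in Tdp1-knockout DT40 cells stably expressing hTDP1, seeded 400/well; qHTS titration format.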
HT1080-NT tox – kills 2HG-producing HT-1080-NT fibrosarcoma cells | HT-1080-NT fibrosarcoma viability, CellTiter-Glo ATP luminescence, 48 h | Potency, µM (doses to about 46.1 µM), for inactives: at the highest dose activity, negative = less viability, hits mostly cytotoxic | actives 1.6% (n = 360,000) | AID 686970;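 also: NT is the 2HG producing partner of a matched IDH1 knockdown line; 0% = DMSO-treated cells and -100% = media-only wells without cells; nearly all actives have a fitted effect of over 55% in size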
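Viability by CellTiter-Glo luminescence after 48 h compound exposure at 37C of HT-1080-NT cells (750/well, RPMI, 5% FBS). % activity scaled between DMSO wells and medium-only wells, then curve-fitted and categorized by curve class.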
HT1080 IDH1KD tx – HT-1080 IDH1 knockdown cell toxicity (counter line). HT-1080 IDH1 knockdown viability, ATP luminescence, 48 h. Potency, µM (highest dose often 46.1 µM), without a hit: at the top dose activity, negative = toxicity, hits mostly cytotoxic. actives 2% (n = 360,000). AID 686971;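 also: 0% = DMSO wells and -100% = cell-free medium wells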
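Luminescent ATP read-out (CellTiter-Glo, 10 min at room temperature) after 48 h compound exposure at 37 °C gave viability of IDH1-knockdown HT-1080 cells. Activity was normalised to DMSO and cell-free wells, then fitted as concentration-response curves.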
TDP1 cell noCPT – qHTS for Inhibitors of human tyrosyl-DNA phosphodiesterase 1 (TDP1): qHTS in cells in absence of CPT | DT40 Tdp1-/- hTDP1 cells, no CPT, ATP luminescence, 48 h | Potency, µM (titrated, usually from 46.2 µM), inactives show top-dose activity change, negative = growth inhibition, most hits filed as inhibitors | actives 15% (n = 420,000) | AID 686978, 2013; also: nearly all actives have a fitted effect of over 55% in size
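Compound effects on proliferation are scored in DT40 Tdp1-/-;hTDP1 cells in the absence of CPT. ATP levels (CellTiter-Glo luminescence) are recorded after a ≥48 hr, 37 °C incubation.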
KB-3-1 tox – KB-3-1 parental cell cytotoxicity | actives 1.4% (n = 400,000) | KB-3-1 viability, CellTiter-Glo ATP luminescence, 72 h | Potency, µM (titrated, usually from 46.1 µM), usual class: cytotoxic | AID 1347075; also: nearly all actives have a fitted effect of over 60% in size
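Cytotoxicity in the drug-sensitive parental line KB-3-1 was scored as loss of CellTiter-Glo luminescence following 72 h incubation with compound. Values come from curve fitting of normalized concentration-response data.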
Numbers without * were called inactive; i = inactive; ? = inconclusive; / = no result given; [ ] = remark or other dose. Calls follow the shape of the dose curve; as a rule, active = well fitted curve in the direction sought with a large enough effect; inconclusive = small, poorly fitted or top-dose-only effect, or another doubt; inactive = no such curve, though single readings can be large; an effect the other way counts as inactive or inconclusive. Unless noted, % is scaled to controls: 0 for no effect and ±100 for the full control effect; potency is read from the fitted curve at half-maximal effect.

SMILES | KB-V1 MDR tox | TDP1 cell CPT | HT1080-NT tox | HT1080 IDH1KD tx | TDP1 cell noCPT | KB-3-1 tox
COc1ccc(NC(=O)Cn2c(C)c3cnn(-c4ccccc4)c(=O)c3c2C)c(OC)c1 | i | -17.6% | / | / | -18.1% | i
COCCNC(=O)CN1CCN(Cc2cccc(Cl)c2)C1=O | i | -18.1% | 2.2% | -4.6% | 1.0% | i
C=CCOC(=O)C1=C[C@@H](c2ccccc2)[C@H](CCCO)[C@@H](OCC)O1 | i | 14.6µM* | ? | ? | ? | i
CC(C)NC(=O)Nc1ccc2c(c1)C(=O)N([C@H](C)CO)C[C@H](C)[C@@H](CN(C)C(=O)NC(C)C)O2 | ? | -1.3% | -4.7% | 14.4% | 0.2% | i
COCCn1c(=O)c(-c2cc(F)cc(F)c2)nc2cnc(N(C)C)nc21 | / | -11.5% | / | / | 5.9% | /
Cc1ccccc1[C@@H]1C(C#N)=C(N)S[C@H]1C(=O)c1ccccc1 | ? | ? | -0.1% | -18.7% | ? | i
O=C(c1cc(C2CCCCN2S(=O)(=O)Cc2ccccc2)on1)N1CCOCC1 (stereo not given) | i | -17.7% | ? | 3.5% | -8.2% | i
O=[N+]([O-])c1ccc(Oc2ccc(F)cc2)c2ccncc12 | i | -29.7% | ? | -4.4%[9.24 µM] | ? | i
CNC(=O)CSc1nc2ccccc2c(=O)n1CCc1ccccc1 | i | -18.4% | 2.2% | 3.5% | -7.9% | i
COc1ccc(CCNc2ncnc3[nH]ncc23)cc1OC | i | 14.6µM* | ? | -2.1% | 14.6µM* | i
CCCCCCC(=O)N1CCC(c2nc3c(nnn3Cc3ccccc3Cl)c(=O)[nH]2)CC1 | i | 18.4µM* | 12.6µM* | 11.2µM* | ? | i
COc1ccc(C2/C=C\CN(C(=O)c3ccccc3)[C@H](Cc3ccccc3)C(=O)N2Cc2ccc(F)cc2)cc1 (stereo not given in full) | i | 20.6µM* | -7.6% | -3.4% | 14.6µM* | ?
CN(CC(=O)Nc1ccccc1Br)C(=O)c1ccccc1OCc1ccccc1Cl | ? | ? | ? | ? | 18.4µM* | i
NNc1nc(-c2ccccc2)cc(-c2ccccc2O)n1 | 5.17µM* | ? | ? | 12.6µM* | ? | ?
Cc1cccc(NC(=S)N2CCC(C(N)=O)(N3CCCCC3)CC2)c1C | i | 4.4% | 0.5% | 11.8% | 1.5% | i
Cc1ccc(-c2n[nH]c(=S)n2Cc2ccccc2)cc1 | ? | -28.1% | ? | ? | -21.7% | i
C1=C(c2ccc(-c3ccccc3)cc2)Nc2ncnn2C1c1ccco1 (stereo not given) | ? | 20.6µM* | -6.5% | -6.3%[9.24 µM] | 16.4µM* | ?
Cc1ccc(NC(=O)c2noc3c2CC(C(C)(C)C)CC3)cc1 (stereo not given) | i | ? | 18.2% | 5.5% | 23.1µM* | i
Cc1ccc(NC(=O)CSc2nnc(-c3cc4occc4n3C)n2-c2ccccc2C)cc1F | / | 25.9µM* | / | / | 16.4µM* | /
CSC1=NCCN1C(=O)c1c(F)cccc1F | i | 0.8% | 10.4% | 4.2% | -14.3% | i
CCOCCCNC(=O)C(c1ccc(Cl)cc1)N(Cc1ccc2c(c1)OCO2)C(=O)c1ccc(NC(C)=O)cc1 (stereo not given) | i | ? | / | / | ? | i
Cc1ccc(CN2CCC(NC(=O)c3ccccc3)CC2)cc1 | i | ? | 9.4% | 15.8% | 18.4µM* | i
O=C(CSc1nnc(-c2ccc(F)cc2)o1)N1CCCC1 | i | 2.8% | 14.5% | 21.2% | 2.1% | i
